{"source": "ChEMBL document CHEMBL1157539", "about": "“Thousands of chemical starting points for antimalarial lead identification” (Nature, 2010)"}
{"tested_on": "Plasmodium falciparum", "experiment": "GSK_TCMDC: Inhibition of Plasmodium falciparum Dd2 in whole red blood cells, using parasite LDH activity as an index of growth. Test compounds present at 2uM", "type": "functional", "units": {"Inhibition": "%"}}
{"smiles": "COc1ccc(C2NCCc3c2[nH]c2ccccc32)cc1CN1CCN(c2ccc(F)cc2)CC1.Cl", "note": "(stereo unspecified)", "Inhibition": 56}
{"smiles": "COc1cc(F)c2ncc(Cl)c(CCN3CCC(NCc4ccc5c(c4)NC(=O)CO5)CC3)c2c1.Cl", "Inhibition": 79}
{"smiles": "COc1ccc(C(=O)Nc2nonc2-c2ccc(OC)c(OC)c2)cc1Cl", "Inhibition": 97}
{"smiles": "COc1cccc(Nc2nc(NCCO)c3ccccc3n2)c1.Cl", "Inhibition": 88}
{"tested_on": "HepG2", "experiment": "GSK_TCMDC: Percent inhibition of human HepG2 cell line. Test compounds present at 10uM.", "type": "functional", "units": {"Inhibition": "%"}}
{"smiles": "Cc1cccc2nc(-c3cccc(-c4ccc(NC(=O)C(C)CN(C)C)cc4)c3)[nH]c12", "note": "(stereo unspecified)", "Inhibition": 29}
{"smiles": "CC(C)(C)c1ccc(/C=C/C(=O)NCCCCCN2CCC(c3c[nH]c4ccccc34)CC2)cc1", "Inhibition": 70}
{"smiles": "Cc1ccc(S(=O)(=O)N(CCCN2CCN(C)CC2)Cc2csc(-c3ccc(CNCc4ccccc4)cc3)n2)cc1.O=C(O)C(F)(F)F", "Inhibition": 15}
{"smiles": "COc1ccc(Nc2ccnc3cc4ccccc4cc23)cc1.Cl", "Inhibition": 32}
{"smiles": "COc1cc2nc(N3CCC(C(N)=O)CC3)nc(NCc3ccccc3)c2cc1OC", "Inhibition": 23}
{"smiles": "Cc1nc2nc(N)nc(N)c2c(C)c1Cc1ccc(Cl)cc1.Cl", "Inhibition": 62}
{"smiles": "CSc1nccc(-c2ccc3ccnc(N)c3c2)n1", "Inhibition": 30}
{"smiles": "Oc1ccc(CCNc2nc(N/N=C/c3ccc(Cl)cc3)nc(N3CCNCC3)n2)cc1", "Inhibition": 14}
{"smiles": "c1ccn2c(-c3ncnc(NCc4ccc5c(c4)CCO5)n3)cnc2c1", "Inhibition": 12}
{"smiles": "CCCCNC(=O)[C@H](CC1CCCCC1)NC(=O)c1ccc(O)c(-c2ccc(Cl)c(Cl)c2)c1", "Inhibition": 0}
{"smiles": "COc1ccc2ncc(F)c([C@H](O)CN3CCC(NCc4ccc5c(c4)NC(=O)CS5)CC3)c2c1.Cl", "Inhibition": 7}
{"smiles": "CN(C)CC1CCCN1Cc1ccccc1-c1cnn(C)c(=O)c1Oc1ccccc1F.O=C(O)C(F)(F)F", "note": "(stereo unspecified)", "Inhibition": 18}
{"smiles": "Cc1cc(OCCCN2CCC(NS(=O)(=O)c3ccc(Cl)c(Cl)c3)C2)c2ccccc2n1", "note": "(stereo unspecified)", "Inhibition": 28}
{"smiles": "COc1cccc(Nc2c(C(N)=O)cnc3ccc(-c4ccccc4)cc23)c1", "Inhibition": 2}
{"smiles": "CCNc1cc(C(=O)N[C@@H](Cc2ccccc2)[C@H](O)CNC(C)(C)CCCC(C)C)cc(N2CCCC2=O)c1.O=CO", "Inhibition": 0}
{"smiles": "O=C(Nc1ccc2c(c1)CCN(C1CCC1)CC2)c1cn(-c2ccccc2)nc1-c1ccccc1.O=C(O)C(F)(F)F", "Inhibition": 38}
{"smiles": "COc1ccc(-c2ccc(CNC3Cc4ccccc4C3)cc2)cc1S(=O)(=O)NCCN1CCCC1.O=C(O)C(F)(F)F", "Inhibition": 30}
{"smiles": "O=C(c1ccc(F)c(F)c1)N1CCOC(CCN2CCC(c3ccccc3)CC2)(c2ccc(Cl)c(Cl)c2)C1", "note": "(stereo unspecified)", "Inhibition": 51}
{"smiles": "COc1ccc2nccc([C@@H](O)CN3CCC(NC(=O)/C=C/c4cccc(-c5ccccc5)c4)CC3)c2c1", "Inhibition": 12}
{"smiles": "CC(C)C[C@H](NC(=O)c1ccc(OCCN2CCOCC2)cc1)C(=O)N[C@H](/C=N/N(C)C(=O)c1ccccc1)CCc1ccccc1", "Inhibition": 8}
{"smiles": "Cc1[nH]c2ccc(NS(C)(=O)=O)cc2c1C1CCN(CCC2CCN(C(=O)/C=C/c3ccc(Cl)c(Cl)c3)CC2)CC1", "Inhibition": 23}
{"smiles": "CCC(C)C(COC(=O)c1cc(OC)c(OC)c(OC)c1)N(C)CCN(C)C(COC(=O)c1cc(OC)c(OC)c(OC)c1)C(C)CC.Cl", "note": "(stereo unspecified)", "Inhibition": 20}
{"smiles": "O=C(O)C(F)(F)F.O=S(=O)(NCCN1CCCC1)c1ccc(-c2cccc(CNCc3ccc(F)cc3)c2)cc1", "Inhibition": 76}
{"smiles": "CCOc1cc2c(cc1S(=O)(=O)c1ccc(COc3ccc(C(F)(F)F)cc3)cc1)CCN(C)CC2.Cl", "Inhibition": 27}
{"smiles": "CCNc1nc(OCC(F)(F)F)nc(N(c2ccccc2)c2ccccc2)n1", "Inhibition": 5}
{"smiles": "Cl.O=S(=O)(c1ccc(OCc2ccc(Cl)cc2)cc1)c1cc2c(cc1OCc1ccccc1)CCN(CC1CC1)CC2", "Inhibition": 19}
{"smiles": "COc1ccccc1C1CCN(C2CCC(NC(=O)/C=C/c3ccc(C(F)(F)F)cc3)CC2)CC1", "note": "(stereo unspecified)", "Inhibition": 57}
{"smiles": "Cc1cccc2nc(-c3ccc(-c4ccc(NC(=O)Nc5ccsc5)cc4)s3)[nH]c12", "Inhibition": 74}
{"smiles": "Cl.N#Cc1ccc2c(c1)CCN(CCC1CCC(NC(=O)/C=C/c3c[nH]c4c(Br)cccc34)CC1)CC2", "note": "(stereo unspecified)", "Inhibition": 32}
{"smiles": "O=C(Nc1ccc(N2CCN(c3ncccc3C(F)(F)F)CC2)nc1)c1cccs1", "Inhibition": 7}
{"smiles": "O=C(Nc1cccc(CN2CCCN(Cc3cccc(O)c3)CC2)c1)c1ccc2ccccc2c1.O=C(O)C(F)(F)F", "Inhibition": 21}
{"smiles": "CCOC(=O)CCc1cc(F)c(F)c(OC[C@H](O)CNC(C)(C)C(O)c2ccc3ccccc3c2)c1.Cl", "note": "(stereo partly specified)", "Inhibition": 12}
